# High-throughput results deposited in PubChem BioAssay by Paczesny and Yang Labs, IUPUI and University of Michigan.
# The sample as a whole holds a higher share of hits than the screen did.
# ST2 IL33 inh = IL1RL1 inhibition | Q01638 | AlphaLISA ST2-Fc/biotin-IL-33 interaction, 1 h | inhibition, % for hits at 17 µM | 2.3% of 78,000 active; in the data active = inhibition above about 30%
# Target sequence (Q01638 whole entry, looked up): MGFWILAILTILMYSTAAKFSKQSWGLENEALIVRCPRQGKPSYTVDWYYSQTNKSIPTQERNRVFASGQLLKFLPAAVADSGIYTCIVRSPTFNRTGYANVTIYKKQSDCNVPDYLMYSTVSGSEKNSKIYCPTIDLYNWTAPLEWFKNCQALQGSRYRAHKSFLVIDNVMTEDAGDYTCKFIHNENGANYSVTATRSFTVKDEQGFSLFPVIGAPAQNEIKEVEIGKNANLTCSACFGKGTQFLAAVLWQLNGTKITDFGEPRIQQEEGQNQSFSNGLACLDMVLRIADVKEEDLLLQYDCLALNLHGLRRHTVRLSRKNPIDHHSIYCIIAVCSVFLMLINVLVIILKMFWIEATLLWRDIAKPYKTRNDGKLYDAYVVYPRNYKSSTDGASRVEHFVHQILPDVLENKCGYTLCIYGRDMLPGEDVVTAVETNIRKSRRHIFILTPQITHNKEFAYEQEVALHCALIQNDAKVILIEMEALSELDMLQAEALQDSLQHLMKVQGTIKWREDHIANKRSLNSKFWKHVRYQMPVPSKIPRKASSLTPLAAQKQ
# * = called active by the depositor; i = inactive; ! = repeats disagree.
SMILES,ST2 IL33 inh
Cc1cc(Cl)ccc1-c1ccc(C=O)o1,i
Cc1cccc(C(=O)Nc2cccc(OCc3cc(=O)n4ccc(C)cc4n3)c2)c1,i
Cc1cccn2c(CN3C[C@@]4(C)C[C@H]3CC(C)(C)C4)c(C(=O)N3CCCCC3)nc12,i
OCC(O)CSc1nc2ccccc2[nH]1 (configuration not stated),i
CCOc1ccc(C2CC(c3ccccc3Cl)Nc3ncnn32)cc1 (configuration not stated),i
Cc1cc(C)cc(Oc2coc3cc(OC(=O)C(C)C)ccc3c2=O)c1,i
O=C(NC1CCCCC1)c1cc2cc3ccc(Cl)cc3nc2o1,43.0%*!
CCCc1cc(C(=O)N(CCOC)CC2CCN(Cc3ccccc3F)CC2)no1,i
O=C(NCc1ccc(Cl)cc1)c1ccc2nc3ccc(Cl)cc3c(=O)n2c1,i
CCOCCCNC(=O)c1cc2cc3cc(OC)ccc3nc2o1,i
CC12CCC3c4ccc(O)c(Br)c4CCC3C1CCC2O (configuration not stated),i
O=[N+]([O-])c1cccc(-c2noc([C@@H]3C[C@@H](O)CN3Cc3ccc(Cl)cc3)n2)c1,i
CC1=C(C(=O)Nc2cccnc2)C(c2ccccn2)n2nc(-c3ccccc3)nc2N1 (configuration not stated),i
Cc1cccc(C(=O)Nc2ccc(C)c(OCc3cc(=O)n4cccc(C)c4n3)c2)c1,33.0%*
Cc1ccc(-n2ncc3c(=O)n(-c4ccc(C)c(C)c4)c(C)nc32)cc1,i
COc1ccc(NC(=O)CN2CCCN(Cc3cccc(F)c3)S2(=O)=O)cc1OC,i
O=C1NC(=Nc2ccccc2)SC1Cc1cccc([N+](=O)[O-])c1 (configuration not stated),i
Cc1ccc(NS(=O)(=O)c2ccc(Cl)cc2)nc1,i
COc1ccc(N(C(=O)c2ccc(Br)cc2)C2C=CS(=O)(=O)C2)cc1 (configuration not stated),i
Cc1ccc2nc(-c3ccc(N=Cc4ccc5c(c4)OCO5)cc3O)oc2c1,32.0%*
CCc1ccc(N2C(=O)C3C4C=CC(C4)C3C2=O)cc1 (configuration not stated),i
CCOc1ccc(-c2nc3s/c(=C\c4ccc(C)o4)c(=O)n3n2)cc1,i
N#CC1=C2SCN(c3ccccc3F)CN2C(=O)CC1c1ccccc1F (configuration not stated),i
C=CCSc1nnc2c(n1)OC(c1ccc(OC)cc1OC)N(C(C)=O)c1ccccc1-2 (configuration not stated),30.0%*
O=C1C(=O)N(CN2CCCCCC2)c2ccccc21,42.0%*
SMILES,ST2 IL33 inh
O=C1C(=Cc2ccc(-c3ccc(F)cc3)o2)C(=O)c2ccccc21,i
COc1ccc(S(=O)(=O)N2CCN(c3nc(C)cc(N4CCCC4)n3)CC2)cc1C,i
COc1ccc(-c2ncnn2-c2sc3c(c2C#N)CCCCC3)cc1OC,44.0%*
O=C1C(Nc2ccc(O)cc2)=CC(=NS(=O)(=O)c2ccc(Cl)cc2)c2ccccc21,87.0%*
CCCCc1ncc([C@@H]2C[C@H](NC(C)=O)C[C@H](CC(C)C)O2)[nH]1,i
O=C(NCc1cccs1)c1cc(-c2ccccc2O)on1,i
COc1cc(OC)c(C=Nc2cc([N+](=O)[O-])ccc2C)cc1Br,i
CCN(CC)c1ccc(C2Oc3nc(SC)nnc3-c3ccccc3N2C(C)=O)c(OC)c1 (configuration not stated),36.0%*
CC1CC2c3cccc(C(=O)O)c3C(=O)N2c2ccc(F)cc21 (configuration not stated),32.0%*
O=C(CS(=O)(=O)c1cn(Cc2ccc(F)cc2)c2ccccc12)Nc1nccs1,i
COc1ccc(OC)c(C2C(C(N)=O)=C(C)Nc3ncnn32)c1 (configuration not stated),i
Fc1cc(Br)ccc1-n1ncnc1-c1ccc2c(c1)OCO2,i
Cc1ccc(C2C(C#N)=C(N)OC3=C2C(=O)CCC3)o1 (configuration not stated),i
CN(C)c1ccc(/C=c2\sc3nnc(-c4ccccc4Cl)n3c2=O)cc1,i
CCOc1ccc(C2=C(CN(C)C)C(c3ccc(F)cc3)c3ccccc3O2)cc1 (configuration not stated),40.0%*
COc1ccc(Nc2cc(C)nc(N3CCN(S(=O)(=O)c4ccc(C)cc4C)CC3)n2)cc1,i
CC(C)C(NC(=O)c1ccccc1NC(=O)C(Cl)(Cl)Cl)C(=O)NC(C)(C)C (configuration not stated),i
Cc1ccc(C(=O)Nc2ccccc2C)cc1,i
COc1cc(/C=C2\SC(N)=NC2=O)cc(OC)c1O,i
CN(CCC1CCOCC1)C(=O)CC1C(=O)NCCN1Cc1cccc2ccccc12 (configuration not stated),i
COc1cc(C=O)ccc1OCCCOc1ccc([N+](=O)[O-])cc1,i
C=CCNc1nc2ccccn2c(=O)c1/C=C1\SC(=O)N(CCC)C1=O,i
O=C(CCNc1ccc(-c2ccccc2)cc1)N1CCn2cncc2C1,i
Cc1ccc(N2C(=O)c3cccc([N+](=O)[O-])c3C2=O)cc1Cl,i
CCCCN(CC)C(=O)c1ccc(F)cc1,i
SMILES,ST2 IL33 inh
COC(=O)c1c(C)oc2ccc(NS(=O)(=O)c3ccccc3)cc12,i
Cn1c(=O)c2c(ncn2CC(=O)Nc2ccccn2)n(C)c1=O,i
CC(C)Cn1c(NCCO)nc2c1c(=O)[nH]c(=O)n2C,i
CC(C)c1ccccc1NS(=O)(=O)c1ccc(F)cc1,i
CCN(Cc1nc(C)no1)C(=O)c1cccc(C#CC(C)(C)O)c1,i
C=CCNC(=O)CN(Cc1ccc(F)cc1)S(=O)(=O)c1ccc(Cl)cc1,i
CC1=NNC2c3c(sc4c3CCCCC4)-n3c(C)nnc3N12 (configuration not stated),i
COc1ccc(CN2C[C@H](O)C[C@H]2c2nc(-c3ccccc3)no2)c(OC)c1OC,i
CCOc1cc(/C=C2/Sc3ccccc3C2=O)ccc1O,59.0%*
COc1ccc(C(=O)Nc2nc(-c3cc4ccccc4oc3=O)cs2)cc1OC,38.0%*
COc1ccc(CNC(=O)c2cc3cc4ccc(OC)cc4nc3o2)cc1,i
CC(C)(CC(=O)O)CC(=O)N1Cc2[nH]cnc2C[C@H]1c1nc(-c2ccc3c(c2)OCO3)no1,i
Nc1ccc(C(=O)Nc2ccc(-c3nc4ccc(NC(=O)c5ccc(N)cc5)cc4[nH]3)cc2)cc1,30.0%*
CCN(CC)C(=O)[C@@H](C)[C@@H]1CC[C@@]2(C)CC[C@H](NC(=O)c3ccccn3)[C@@H](C)[C@@H]2[C@H]1O,i
O=C(c1cc(-c2ccc3c(c2)OCO3)on1)N1CCCCCC1,i
Cc1[nH]nc(SCC(=O)Nc2cc(C)n(Cc3ccc(Cl)cc3)n2)c1[N+](=O)[O-],i
O=C(CSc1nc2c(c(=O)n1-c1ccc(Cl)cc1)SCC2)N1CCc2ccccc21,i
CC1CCCCC1NC(=O)C1CCN(S(=O)(=O)N2CCCCC2)CC1 (configuration not stated),i
CN(C)c1oc(COc2ccc(Cl)cc2Cl)nc1S(=O)(=O)c1ccccc1,36.0%*
CCOc1cc(CN2CCC(C(=O)NCc3ccc(OC)cc3)CC2)ccc1O,i
CCOc1ccc(NS(=O)(=O)c2ccc(NC(C)=O)cc2)cc1,i
COCCOC(=O)c1c(C)oc2ccc(NS(=O)(=O)c3ccc(C)cc3C)cc12,i
Cc1nc2c(C(=O)NCCCN3CCCC3)cnn2c(C)c1Cc1ccccc1,i
COc1ccc(NC2=CC(=NS(=O)(=O)c3cc(C)ccc3C)c3ccccc3C2=O)cc1,95.0%*
CC1(C)Cc2ccccc2-c2nc(-c3ccccc3)oc(=O)c21,41.0%*
O=C1c2ccccc2C(=O)C1C1=Nc2ccccc2NC(c2ccccc2)C1 (configuration not stated),31.0%*!
O=C(COc1ccccc1Cl)Nc1ccccc1N1CCOCC1,i
CC(C)c1ccc(NC(=O)COc2ccc([N+](=O)[O-])cc2)cc1,i
